In PubChem BioAssay (NCATS) one finds activation data, which are given here for 40 compounds.

Where “and” joins values, the source holds several entries; their conditions need not be identical. Equal values may be shown once. Records with an inconclusive call do not appear. A number with no mark means an inactive call. Calls come from the whole dose curve; as a rule, active = well fitted activation curve with a large enough effect in the signal ratio; inconclusive = small, poorly fitted or top-dose-only effect, or a change in a side signal; inactive = flat fitted curve, though single readings scatter; the % refers to the signal ratio.

This experiment is described as follows: qHTS assay for small molecule activators of the nuclear factor-kappa B (NF-kB) signaling pathway (AID 651749). Note: series mostly up to about 77 µM; % of control where 0% means no effect. The settings on record: NF-kB-bla ME-180 cells, beta-lactamase FRET ratio, 16 h; active compounds read high. From the text: National Center for Advancing Translational Sciences [NCATS] NIH Chemical Genomics Center [NCGC] U.S. Environmental Protection Agency [EPA] National Institutes of Environmental Health Sciences [NIEHS] National Toxicology Program [NTP] Assay Overview: Transcription factors and their stimulated target gene expression play pivotal roles across many cellular processes including responses to environmental stimuli. Proper regulation of associated pathways is critical to maintain cell health and function. Constitutive activation of transcription factor pathways has been implicated in tumors as it may block cellular functions such as apoptosis and lead to invasion and metastasis. One important transcription factor that stimulates gene expression in response to cytokines, UV radiation, and other stimuli is nuclear factor-kappa B (NF-kB). To measure activation of the NF-kB pathway, the NF-kB-bla ME-180 cell line stably expressed beta-lactamase reporter gene under the regulation of a NF-kB response element was obtained from Invitrogen. This assay allows measurement of the NF-kB pathway activity induced by compounds in a ME-180 cell line. This system quantitates NF-kB activity using a FRET-based assay system where beta-lactamase expression disrupts FRET, allowing for fluorescent measurement of activity.
Assay Protocol Summary: For toxicology screening, 2,000 cells in 5 uL/well were dispensed into black, clear-bottom 1536-well plates using a Multidrop Combi (Thermo Scientific) dispenser. Following transfer of 23 nL compound or DMSO vehicle by a pin tool, the plates were incubated 16 hr at 37C and 5% CO2.
(In general: qHTS replaces the single test concentration by a dilution series.)
For `c1c[nH]cn1`, the activation is 0.0227%.

Take `C[C@@H]1CC2(OC(O)[C@]3(C)O[C@H]23)O[C@H]2C[C@@]3(C)[C@@H]4CC[C@H]5C(C)(C)C(O[C@@H]6OC[C@@H](O)[C@H](O)[C@H]6O)CC[C@@]56C[C@@]46CC[C@]3(C)[C@@H]12` (stereo not given in full): the activation was -2.65%.

With `CCN(CC)c1ccc(N)cc1`, the activation is 0.867%.

Regarding `OCC(CO)(CBr)CBr`, the activation is -1.02% and -1.55%.

Turning to `NC(=O)c1ccc([N+](=O)[O-])cc1`, the activation is -0.545%.

As to `Cc1cc2nc(N)sc2cc1C`, the activation was -0.263%.

Regarding `CCCCCCCC/C=C\CCCCCCCC(=O)N(CCO)CCO`, the activation was 3.7%.

As to `Oc1cc2c(cc1O)[C@H]1c3ccc(O)c(O)c3OC[C@@]1(O)C2`, the activation was -1.98%.

Consider `O=C(OCc1ccccc1)c1ccccc1O`, for which the activation is -0.301% and -2.68%.

Turning to `Cc1ccc2ccc3cccc4ccc1c2c34`, the activation was -0.92%.

With `CN(C)c1ccc(C(=N)c2ccc(N(C)C)cc2)cc1`, the activation was 3.33%.

For the compound `CCCC(=O)OC(=O)CCC`, the activation is 0.205% and -0.934%.

Take `O=CC(=O)c1ccccc1`: the activation was -1.11%.

Regarding `c1ccc2c(c1)ccc1ccccc12`, the activation was -1.69% and -0.971%.

In the case of `COc1ccc(C(=O)Nc2ccccc2)cc1[N+](=O)[O-]`, the activation is 1.42%.

On to `Nc1ccc2c(c1)C(=O)c1ccccc1C2=O`, for which the activation was 1.2% and -1.21%.

`C=CC1CO1` (stereo not given): the activation is 0.488%.

Regarding `c1ccncc1`, the activation was 0.644%.

`O=[N+]([O-])c1ccc(F)cc1F`: the activation is 0.374%.

In the case of `Cc1ccc(N)cc1[N+](=O)[O-]`, the activation was 0.0603%.

In the case of `Brc1ccc(-c2ccccc2)cc1`, the activation was 2.79%.

Turning to `CCOc1ccc2nc(N)sc2c1`, the activation was -0.893%.

Turning to `CN(C)c1ccc(Cc2ccc(N(C)C)cc2)cc1`, the activation is -0.0867% and 0.169%.

Turning to `Cc1c(N)cccc1Cl`, the activation was 0.113%.

On to `CCOC(=O)C1OC1c1ccccc1` (stereo not given), for which the activation is 0.437%.

On to `CCCCC(CC)COP(=O)(OCC(CC)CCCC)OCC(CC)CCCC` (stereo not given), for which the activation was -0.649%.

For the compound `CCCCOC(=O)COc1ccc(Cl)cc1Cl`, the activation was 1.36% and -1.12%.

In the case of `CC(=O)c1ccc(Cl)c(Cl)c1Cl`, the activation is -0.287%.

Turning to `CCCCCCCCOc1ccc(C(=O)O)cc1`, the activation is -0.0346%.

As for `CCNC(=S)NCC`, the activation was 0.201%.

Regarding `NC(=O)Nc1nc2ccccc2[nH]1`, the activation is -0.124%.

On to `CC/C=C/C/C=C/C/C=C/CCCCCCCC(=O)OCC`, for which the activation was -1.38%.

For `c1ccc(SCCSc2ccccc2)cc1`, the activation was -4.5%.

As for `Clc1nc2ccccc2nc1Cl`, the activation was -0.675%.

`COc1ccc(C)cc1N`: the activation was -0.459%.

Regarding `CCCCCCN`, the activation was -0.245%.

Turning to `C/C=C/C=C/C=O`, the activation was -1.3%.

As for `C=C(C#N)C(=O)OCC`, the activation is -1.44%.

As to `Cc1ccccc1OCC1CO1` (stereo not given), the activation is -1.53%.

`O=C1c2ccccc2C(=O)C1(O)O`: the activation was -0.508%.
